HDAC3 inhib = HDAC3 deacetylase inhibitors, primary screen, biochemical, fluorescence, cell-free homogeneous | Histone deacetylase 3 (Homo sapiens), O15379 | recombinant HDAC3, fluorogenic peptide/trypsin coupled | inhibition, % at 8.3 µM | hit rate 0.15% among 320,000 | AID 2718, 2010; in the data active = inhibition above about 26%, passing the limit was not always enough; inconclusive = no clear call, values can overlap the other calls
Target sequence (O15379 whole entry, looked up): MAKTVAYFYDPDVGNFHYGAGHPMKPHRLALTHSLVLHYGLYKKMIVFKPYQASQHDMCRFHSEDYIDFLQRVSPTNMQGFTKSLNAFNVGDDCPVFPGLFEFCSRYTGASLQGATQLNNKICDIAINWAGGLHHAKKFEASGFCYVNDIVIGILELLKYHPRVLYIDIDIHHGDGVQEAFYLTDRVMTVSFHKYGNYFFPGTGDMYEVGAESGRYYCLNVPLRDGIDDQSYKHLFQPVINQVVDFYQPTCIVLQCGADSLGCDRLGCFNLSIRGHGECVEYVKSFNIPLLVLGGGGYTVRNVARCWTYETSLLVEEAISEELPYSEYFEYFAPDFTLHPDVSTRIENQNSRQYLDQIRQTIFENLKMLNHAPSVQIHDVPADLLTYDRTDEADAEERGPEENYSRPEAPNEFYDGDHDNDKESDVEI
Efflux pump mplx = inhibitors of Candida efflux pumps in yeast, primary screen, S. cerevisiae, Nile Red, multiplex | hit rate 0.44% among 330,000 | S. cerevisiae Candida pump triplex | inhibition, % at 10 µM;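 active = plate passing quality check with inhibition over a set limit, or well fluorescence over plate mean plus 4 SD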;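 note: Nile Red retained in pooled yeast measured as flow cytometry median fluorescence; 0% = buffer negative control and 100% = Enniatin B positive control; higher means more Nile Red kept so more efflux inhibition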
GRK2 inh = compounds blocking aptamer binding on GRK2 – biochemical, human GRK2, bead flow cytometry, HTS, primary screen | FAM-aptamer displacement from GRK2 | hit rate 0.59% among 330,000 | inhibition of aptamer binding, % at 10 µM | Beta-adrenergic receptor kinase 1 (Homo sapiens), P25098 | AID 488847, 2010;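 active = inhibition of aptamer binding above 40%, roughly 3 SD of noise, on plates passing a quality check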;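 note: median bead fluorescence of bound FAM aptamer so fluorescent compounds give negative values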
Rtt109 Vps75 = inhibitors of C. albicans Rtt109/Vps75 HAT, primary screen, biochemical, ThioGlo CoA-SH fluorescence, plate reader; purified Rtt109/Vps75, 4 h; inhibition, % at 34.9 µM; hit rate 0.16% among 330,000; AID 540336, 2011;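 active = inhibition of at least 50% in every replicate; inconclusive = best replicate reaches 50% inhibition but some replicates fall short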
Rce1 inhib = yeast Rce1p protease inhibitors, primary screen, biochemical, fluorescence, cell-free homogeneous. CAAX prenyl protease 2 (Saccharomyces cerevisiae (strain ATCC 204508 / S288c)), Q03530. yeast membranes, quenched prenylated peptide cleavage fluorescence. calls only. hit rate 0.27% among 290,000. AID 2563, 2010;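 active = fall in fluorescence gain of 50% or more versus controls, with final raw signal at or below 3038400; inconclusive = same 50% fall but final raw signal above 3038400; inactive = fall in fluorescence gain under 50%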;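 note: plate controls were neutral control wells for no effect and wells lacking membranes for full effect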
ALR H2O2 inh = inhibitors of human ALR sulfhydryl oxidase, primary screen, biochemical, H2O2 detection, HRP-luminol luminescence, single point | hit rate 3.8% among 290,000 | purified ALR, DTT oxidation | inhibition, % (concentration not given with the values) | AID 485317, 2010;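 active = mean replicate inhibition above about 79%, with every replicate also reaching it, limit read from the data; inconclusive = only one of the two criteria met; inactive = mean below limit and not every replicate reaching it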
Target sequence (P55789 whole entry, looked up): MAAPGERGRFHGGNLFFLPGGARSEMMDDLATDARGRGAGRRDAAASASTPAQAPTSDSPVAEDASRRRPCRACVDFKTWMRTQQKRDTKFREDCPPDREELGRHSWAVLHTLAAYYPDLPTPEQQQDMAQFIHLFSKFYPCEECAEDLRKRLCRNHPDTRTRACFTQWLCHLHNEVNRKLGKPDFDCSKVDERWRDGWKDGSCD
The depositor's hits bear a star; i = inactive; u = inconclusive; x = no result shown; + = active, no number. Sampled rows, rich in hits. Any-hit rate of the full collection: about 4.5%.

SMILES | HDAC3 inhib | Efflux pump mplx | GRK2 inh | Rtt109 Vps75 | Rce1 inhib | ALR H2O2 inh
S=c1[nH]ncn1/N=C/c1cccs1 | x | 0 | 0 | 3 | i | 97*
CN(C)c1ccc(N=C/C=C2\N(C)c3ccccc3C2(C)C)cc1 | 13 | 0 | 0 | 24 | i | 99*
Cc1ccc(O)c(CNc2nc3ccccc3n2C(C)C)c1 | 1 | 0 | 14 | -1 | i | 98*
COCCn1ccc2c(OCC(=O)NCc3ccc(C)cc3)cccc2c1=O | -2 | 0 | 0 | -3 | i | 0
Cc1sc2nc(C3CC3)nc(N3CCN(C(=O)c4ccc(Cl)cc4)CC3)c2c1C | 4 | 1 | 3 | -6 | i | -23
COc1cccc(-c2nc(CS(=O)(=O)CC(=O)NC3CCCCCC3)c(C)o2)c1 | 3 | 0 | 3 | 4 | i | 98*
COc1ccc(CNc2ccc(Br)cc2)cc1 | -4 | 0 | 0 | -14 | i | 98*
COC(=O)c1ccccc1NC(=S)N1CCN(c2ccc(OC)cc2)CC1 | 3 | 0 | 0 | 3 | i | 26
CC1(c2cnc(Nc3ccccc3)s2)CCC(=O)O1 (centres undefined) | 0 | 0 | 2 | -2 | i | 97*
C=CCn1c(NCc2ccco2)nc2ccccc21 | -2 | 0 | 1 | 20 | i | 17
COc1ccc(NC2CCCN(C(=O)c3cccc(C(F)(F)F)c3)C2)cc1OC (centres undefined) | 0 | 0 | 1 | -12 | i | u
CCn1c(SCC(=O)Nc2ccc(N3CCOCC3)cc2)nnc1-c1ccco1 | -8 | 0 | 3 | -5 | i | 98*
Cc1csc(NC(=O)CSc2nncc(=O)n2N)n1 | 1 | 0 | 2 | -2 | i | 98*
CCCCc1c(O)c2cccc3c2n(c1=O)CCC3 | 0 | 0 | 2 | x | i | -5
C/C(=N\NC(=O)c1ccncc1)c1cccc(NC(=O)c2ccc(C(C)(C)C)cc2)c1 | 0 | 2 | 4 | 0 | i | 2
Cc1ccc(-c2nnn(CC(=O)N(CC3CCCO3)C(C(=O)NC(C)(C)C)c3ccc(F)cc3)n2)o1 (centres undefined) | 6 | 0 | 0 | 8 | i | 99*
COC(CN(C(=O)CCl)C(C(=O)NC1CCCCC1)c1ccc(C)cc1)OC (centres undefined) | -3 | 0 | 3 | -6 | i | 97*
COc1cc(/C=N/NC(=O)c2cccc([N+](=O)[O-])c2)ccc1O | u | 0 | 3 | -1 | i | 99*
CC(=O)NS(=O)(=O)c1ccc(NC(=O)c2ccc(S(=O)(=O)N3CCCC3)cc2)cc1 | 2 | 0 | 0 | -3 | x | x
COc1ccc(C2/C(=C(\O)c3ccc4c(c3)CC(C)O4)C(=O)C(=O)N2Cc2cccnc2)c(OC)c1 (centres undefined) | 1 | 0 | 0 | 1 | x | -7
O=S(=O)(c1ccc(S(=O)(=O)N(Cc2ccccc2)Cc2ccco2)cc1)N1CCCC1 | -5 | 0 | 3 | 25 | i | 94*
O=C(O)/C=C/C(=O)Nc1ccc(OCc2ccccc2)cc1 | 7 | 0 | 1 | 4 | i | 12
Cc1cc2c(s1)Nc1ccccc1N=C2N1CCN(C)CC1 | 1 | 0 | 3 | -6 | i | 94*
CCOC(=O)CC1C(=O)NCCN1C(=O)c1cc2c(=O)n3cccc(C)c3nc2s1 (centres undefined) | -60 | 0 | 0 | 7 | + | -14
COc1ccc(OC)c2c1C(=O)c1ccccc1C2=O | 2 | 0 | 2 | x | i | x
SMILES | HDAC3 inhib | Efflux pump mplx | GRK2 inh | Rtt109 Vps75 | Rce1 inhib | ALR H2O2 inh
Cc1ccc2c(c1)c1c(n2CC(O)CNC2CCCCC2)CCCC1 (centres undefined) | -5 | 0 | 0 | 20 | i | 99*
CC(C)n1c(-c2ccco2)csc1=Nc1cccnc1 | 11 | 0 | 0 | -3 | i | 92*
COC(=O)c1ccc(C(=O)N2CCCC(Nc3ccc(C(C)C)cc3)C2)cc1 (centres undefined) | -1 | 0 | 5 | 11 | i | 98*
C=C[C@@H]1c2ccccc2N(S(=O)(=O)c2ccc(C)cc2)[C@H](c2ccc(C(=O)OC)cc2)C1(C#N)C#N | -5 | 0 | 2 | 3 | x | 5
C=CCNc1cnn(-c2ccc(C)cc2)c(=O)c1Sc1ccc(C)cc1 | -8 | 0 | 0 | -5 | i | 2
Nn1c(SCc2cc([N+](=O)[O-])cc3c2OCOC3)nnc1-c1cccnc1 | 4 | 0 | 0 | 1 | i | -3
COc1ccc(NS(=O)(=O)c2ccc3oc(=O)c4[nH]c(=O)c(=O)n(C)c4c3c2)cc1 | -5 | 0 | 9 | -5 | + | 4
COc1cccc(/C=N/N2CCN(C)CC2)c1 | 2 | 0 | 0 | 5 | i | 14
Cc1ccc(-c2cc(-c3ccccc3)c(C#N)c(Br)n2)cc1 | -12 | 0 | 0 | -3 | + | -1
CCN(C(=O)COC(=O)/C(=C/c1ccccc1)NC(C)=O)c1c(N)n(Cc2ccccc2)c(=O)[nH]c1=O | x | x | x | -4 | x | x
CN(C)S(=O)(=O)NCCNC(=O)c1cc(OCC(F)(F)F)ccc1OCC(F)(F)F | 0 | 0 | 2 | x | i | -18
Cc1nc2ccc(S(=O)(=O)NCC(=O)N(C)Cc3ccccc3)cc2s1 | -1 | 0 | 0 | -5 | i | 99*
CC(=O)Nc1ccc(SC[C@H](Cc2ccccc2)N2CC[C@@H](O)CCC2=O)cc1 | 1 | 0 | 0 | 3 | x | 99*
COc1ccc(CCOC(=O)c2ccc(NC(=O)CC#N)cc2)cc1 | 7 | -1 | 1 | -2 | i | 89*
COc1cc(/C=C/C(=O)OCC(=O)NC(=O)NC(C)(C)C)ccc1O | 6 | 0 | 1 | -1 | i | 99*
O=C(CSc1c[nH]c2ccccc12)NCc1ccc2c(c1)OCO2 | 2 | 0 | 2 | -8 | i | 98*
Cc1cccc(C(C)C)c1NC(=O)CN1C(=O)NC2(CCc3ccccc32)C1=O (centres undefined) | 1 | 0 | 0 | -3 | i | -17
Cc1ccc(S(=O)(=O)N(C)C)cc1NC(=O)c1c(-c2c(F)cccc2Cl)noc1C | 5 | 0 | 1 | 2 | i | -23
CSc1nc2ccc(S(=O)(=O)Nc3c(C)n(C)n(-c4ccccc4)c3=O)cc2s1 | 3 | 0 | 1 | x | i | 99*
O=c1c2c([nH]c3ccccc13)CCCC2 | -9 | 0 | 0 | 6 | i | -4
CC(NC(=O)C(=O)N1CCCCC1)C(c1cccs1)N1CCN(c2ccc(F)cc2)CC1 (centres undefined) | 4 | 0 | 0 | 4 | i | 98*
COc1ccccc1CNC(=O)CCS(=O)(=O)c1ccc2c(c1)CCN2C(C)=O | -5 | 0 | 0 | -1 | i | -4

Assay outcomes (PubChem)
